Assay results as given in PubChem BioAssay AID2284059 (EPA ToxCast).
Activity calls are given as the source filed them. The calls were made as follows: active = hit-call score of the fitted dose curve at least 0.9, where 1 is the maximum; inactive = score below 0.9.

biological target: CYP2E1, CYP2E1 (gene 1571) (UniProt P05181); test: ERF_FR_ADME_hCYP2E1: Eurofins (ERF) CYP450-related Enzyme Activity (ADME) Assay for CYP2E1
Procedure: ERF_FR_ADME_hCYP2E1 is a biochemical, single-readout assay that uses extracted gene-proteins in a cell-free assay. Measurements were taken 0.16 hour after chemical dosing in a 96-well plate. See CYP2E1 inhibition (recombinant, EC substrate).ERF_FR_ADME_hCYP2E1 is an assay component calculated from the ERF_FR_ADME_hCYP2E1 assay. It is designed to measure enzyme activity using a type of enzyme reporter as detected by peak area response of 6-hydroxychlorzoxazone with HPLC-MS/MS technology.Data from the assay component ERF_FR_ADME_hCYP2E1 was analyzed at the assay endpoint, ERF_FR_ADME_hCYP2E1, in the positive analysis fitting direction relative to acetonitrile as the negative control and baseline of activity. Using a type of enzyme reporter, loss-of-signal activity can be used to understand changes in enzymatic activity as they relate to gene CYP2E1. To generalize the intended target to other relatable targets, this assay endpoint is annotated to the cyp intended target family, where the subfamily is steroidogenesis-related.
Assay is performed using 20 uM chlorzoxazone, cells are pre-incubated for 5 minutes, and then 10 minutes incubation with NADPH at 37C.

CYP2E1, CYP2E1 (gene 1571), sequence (P05181 whole entry, looked up): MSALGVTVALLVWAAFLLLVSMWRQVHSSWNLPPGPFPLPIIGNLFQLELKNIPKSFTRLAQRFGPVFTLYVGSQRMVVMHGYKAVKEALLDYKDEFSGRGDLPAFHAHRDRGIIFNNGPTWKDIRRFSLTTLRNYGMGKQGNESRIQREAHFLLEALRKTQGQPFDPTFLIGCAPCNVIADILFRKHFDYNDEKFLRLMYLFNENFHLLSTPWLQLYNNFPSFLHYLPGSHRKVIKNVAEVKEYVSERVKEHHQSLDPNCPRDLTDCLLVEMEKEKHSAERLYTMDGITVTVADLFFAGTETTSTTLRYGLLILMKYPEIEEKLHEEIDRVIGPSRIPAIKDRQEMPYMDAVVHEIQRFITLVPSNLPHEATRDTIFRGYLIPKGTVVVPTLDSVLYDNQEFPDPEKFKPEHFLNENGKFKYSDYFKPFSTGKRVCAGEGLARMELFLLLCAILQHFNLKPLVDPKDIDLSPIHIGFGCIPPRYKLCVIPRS

AC50, active:
O=C(/C=C/c1ccc(O)cc1)CC(=O)/C=C/c1ccc(O)cc1 1150 nM
COc1cc(CCC(=O)CC(=O)CCc2ccc(O)c(OC)c2)ccc1O 1240 nM
COc1cc(/C=C/C(=O)CC(=O)/C=C/c2ccc(O)c(OC)c2)ccc1O 1080 nM
